The values that follow come from PubChem BioAssay (NCATS).

A number with no mark means an inactive call. Records with an inconclusive call do not appear. Calls of active or inactive are those of the source. The call rests on the fitted dose curve; in most records, active means well fitted curve in the direction sought with a large enough effect; inconclusive means small, poorly fitted or top-dose-only effect, or another doubt; inactive means no such curve, though single readings can be large; an effect the other way counts as inactive or inconclusive.

Test [1] can be described thus: NCATS anti-infectives library activity on HEK293 viability as a counter-qHTS vs the C. elegans viability qHTS (AID 1745854).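 Further: HEK293 cells exposed to compounds for 24 hr before the viability read; on the % scale 0 is the no-effect control and ±100 the full control effect.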 The essentials: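 HEK293 cells (1,500/well) exposed 24 hr at 37C to 1:5 titrations, up to 41.7 uM final; counter-screen to a C. elegans viability qHTS. Viability by CellTiter-Glo luminescence after 10 min at room temperature; digitonin as control.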
In general terms: qHTS replaces the single test concentration by a dilution series.

Test [2] concerns the target Phospholipid hydroperoxide glutathione peroxidase GPX4 (Homo sapiens) (UniProt P36969). Briefly: Primary qHTS Assay for Inhibitors of Recombinant Selenoprotein Glutathione Peroxidase 4 (GPX4) (AID 1845192). Further: nearly all actives have a fitted effect of over 65% in size. In short, it runs like this: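 NADPH consumption, followed by fluorescence at 340/450 nm between 0 and 15 min, reports GPX4 activity via coupled glutathione reductase (100 nM). Enzyme 200 nM was pre-exposed to compound 30 min; 0.5 mM cumene hydroperoxide and 1 mM GSH served as substrates.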

The target in test [3] is Luciferin 4-monooxygenase (Photinus pyralis) (UniProt P08659). Briefly: Primary firefly luciferase (FLuc) qHTS assay for identification of artifact compounds. (AID 1845220).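 Further: series mostly up to about 54 µM; plate controls were DMSO vehicle for no effect and no enzyme for full effect; nearly all actives have a fitted effect of over 60% in size.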 To be noted: outcome: dose series up to 54.1 µM. The essentials:
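Compounds sat 15 min at room temperature with 10 uM luciferin and 10 uM ATP (pH 7.6 Tris acetate). Firefly luciferase (10 nM final) was then added, and luminescence was read 5 min later. Data normalized to no-enzyme and DMSO controls were Hill-fitted.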

Test [4] in a line: Primary fluorescence-based thiol-reactive (MSTI) qHTS assay for identification of artifact compounds. (AID 1845221).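 Further: series mostly up to about 54 µM; thiol-reactive compounds lower the probe fluorescence signal; nearly all actives have a fitted effect of over 65% in size.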 In short, it runs like this: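 Probe: MSTI 4 uM, PBS pH 7.4, 2% DMSO. Incubation 1 h, RT, light-protected. Readout fluorescence 525/598 nm.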
For test [5], the system named is Nanoluciferase (engineered Oplophorus gracilirostris luciferase). Nature of the test: Primary Nanoluciferase (NLuc) qHTS assay for identification of artifact compounds. (AID 1845222).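 Further: series mostly up to about 54 µM; 0% = DMSO and -100% = no enzyme.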 The essentials: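 Luminescence from secreted NLuc (filtered, 1:55-diluted S16 cell medium) read 5 min after Nano-Glo substrate; compounds preincubated 15 min, RT. Hill fits of inhibition normalized to DMSO and no-enzyme.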

Test [6] can be described thus: Primary redox qHTS assay for identification of artifact compounds. (AID 1845223).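 Further: 0% = DMSO and 100% = reference compound.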 The essentials: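 Amplex Red (25 uM) and HRP (250 mU/mL) in HBSS, with compounds for 15 min, then 250 uM DTT for 30 min, room temperature, dark. Fluorescence 525/598 nm read; normalized to DMSO and 10 uM DA3003; Hill fit.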
The nature of test [7]: Viability counterscreen for agonist of constitutive androstane receptor (CAR) against the NCATS DSHEA and TCM libraries (AID 1794838).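 Further: HepG2 cells with CYP2B6 reporter and hCAR plus 0.75 µM PK11195 antagonist; 0% is about no effect.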 The essentials:
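HepG2-CYP2B6-hCAR cells (2,500/well) treated 24 h at 37C with compounds plus 0.75 uM PK11195; viability read by CellTiter-Fluor fluorescence, Ex/Em 405/540 nm.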

Test [8] is described as follows: HepG2 viability counterscreen (readout 2: ATP content) against the NCATS DSHEA and TCM libraries (AID 1794840). Further: 0% is about no effect. The essentials: (§1)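 HepG2 cells, 1,000/well, attached ~4 h, then exposed ~24 h at 37C to substances. Protease activity read by fluorescence of 25 uM GF-AFC (Ex/Em 380/510 nm) after 30 min; ATP then by CellTiter-Glo luminescence.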
Background: A counterscreen serves to expose hits that act by an unwanted route or on another target.

Test [9] can be described thus: HepG2 viability counterscreen (readout 1: protease activity) against the NCATS DSHEA and TCM libraries (AID 1794841).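 Further: cells exposed to compounds for about 24 h before the protease read; 0% is about no effect.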 The essentials:
as §1

Test [10] addresses Glutathione peroxidase 1 (Homo sapiens) (UniProt P07203). Briefly: Primary qHTS Assay for Inhibitors of Recombinant Selenoprotein Glutathione Peroxidase 1 (GPX1) (AID 1845191). Further: nearly all actives have a fitted effect of over 65% in size. Further: potency means the concentration at half of the fitted maximal effect. On activity, negative = inhibition: on the % scale 0 is the no-effect control and ±100 the full control effect. The essentials: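 10 nM GPX1 + cpd, 30 min RT; start w/ 1 mM GSH, 0.5 mM cumene hydroperoxide, 0.5 mM NADPH, 100 nM GR, 0.01% BSA; buffer 50 mM Tris-HCl pH 7.5, 2 mM EDTA, 150 mM NaCl; Fl 340/450, 0 & 15 min.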

The target in test [11] is Cytochrome P450 3A4 (Homo sapiens) (UniProt P08684). Briefly: qHTS for inhibitors of CYP3A4 against the NCATS DSHEA and TCM libraries (AID 1919971).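 Further: on the % scale 0 is the no-effect control and ±100 the full control effect; inhibition lowers luminescence from luciferin made by CYP3A4.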 In short, it runs like this: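 Luminescent P450-Glo format: compounds preincubated 15 min with enzyme and luciferin substrate, reaction run 30-45 min after NADPH regeneration solution. Intraplate controls: ketoconazole for CYP3A4 and CYP2C19, sulfaphenazole for CYP2C9.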
Sequence of Cytochrome P450 3A4 (Homo sapiens) (P08684 whole entry, looked up): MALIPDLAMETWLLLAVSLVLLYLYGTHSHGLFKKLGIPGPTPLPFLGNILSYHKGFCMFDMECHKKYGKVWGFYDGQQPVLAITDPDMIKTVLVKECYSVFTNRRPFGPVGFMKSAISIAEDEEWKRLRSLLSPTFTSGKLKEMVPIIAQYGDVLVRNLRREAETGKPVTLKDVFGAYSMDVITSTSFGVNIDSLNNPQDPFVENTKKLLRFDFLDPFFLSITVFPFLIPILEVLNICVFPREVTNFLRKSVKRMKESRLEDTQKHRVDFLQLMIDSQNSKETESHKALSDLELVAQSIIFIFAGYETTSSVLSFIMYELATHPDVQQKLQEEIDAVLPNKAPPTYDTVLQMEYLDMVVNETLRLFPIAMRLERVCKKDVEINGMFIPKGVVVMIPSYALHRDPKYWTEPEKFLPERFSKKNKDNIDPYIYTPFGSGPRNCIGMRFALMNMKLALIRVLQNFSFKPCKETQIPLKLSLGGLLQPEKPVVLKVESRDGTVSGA

Test [12] addresses Cytochrome P450 2D6 (Homo sapiens) (UniProt P10635). Nature of the test: qHTS for inhibitors of CYP2D6 against the NCATS DSHEA and TCM libraries (AID 1919972). Further: on the % scale 0 is the no-effect control and ±100 the full control effect. In short, it runs like this:
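Luminescent P450-Glo read-out of CYP2D6 turnover of a luciferin substrate after NADPH-driven reaction of 30-45 min at room temperature. Compounds were first preincubated 15 min with enzyme at titrated concentrations; quinidine was the intraplate control.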

The nature of test [13]: KB-3-1 P-gp reporter qHTS against the NCATS DSHEA and TCM libraries (AID 1919975). Further: 0% is about no effect. The essentials: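 Parental KB-3-1 cells, 500 cells/well, in DMEM with 10% FBS, exposed 72 h at 37 C to compounds in concentration-response. Viability read by CellTiter-Glo luminescence after 30 min at room temperature.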
The nature of test [14]: qHTS Counterscreen for compound interference against the NCATS DSHEA and TCM libraries (AID 1919978).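 Further: compounds preincubated with 1 µM D-luciferin or buffer before detection reagent; % of control where 0% means no effect.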 As to conditions: firefly luciferase detection reagent interference, luminescence. In short, it runs like this:
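Firefly luciferase detection reagent was added after compounds (19.5 nM–39.8 uM final) had been incubated 15 min at room temperature with 1 uM D-luciferin or with 100 mM phosphate buffer alone. Luminescence was read after 30 min at room temperature.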

Test [15] in a line: Dual reporter qHTS for agonist of Pregnane X Receptor (hPXR) against the NCATS DSHEA and TCM libraries: Fluorescence readout (AID 1920058). Further: 0% is about no effect. In short, it runs like this: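 hPXR-Luc HepG2 cells, 2000/well in charcoal-stripped serum, attached 5 h, dosed for ~24 h at 37 °C. Fluorescence read is CellTiter-Fluor viability (Ex/Em 405/540 nm); rifampicin positive, tetraoctyl ammonium bromide (92 µM) cytotoxicity controls.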

Sequence of Phospholipid hydroperoxide glutathione peroxidase GPX4 (Homo sapiens) (P36969 whole entry, looked up): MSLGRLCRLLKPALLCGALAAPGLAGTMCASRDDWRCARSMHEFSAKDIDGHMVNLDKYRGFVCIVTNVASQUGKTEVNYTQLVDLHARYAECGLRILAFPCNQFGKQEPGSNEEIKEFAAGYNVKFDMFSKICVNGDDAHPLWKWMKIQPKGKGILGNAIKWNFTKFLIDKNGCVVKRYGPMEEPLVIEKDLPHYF
Sequence of Glutathione peroxidase 1 (Homo sapiens) (P07203 whole entry, looked up): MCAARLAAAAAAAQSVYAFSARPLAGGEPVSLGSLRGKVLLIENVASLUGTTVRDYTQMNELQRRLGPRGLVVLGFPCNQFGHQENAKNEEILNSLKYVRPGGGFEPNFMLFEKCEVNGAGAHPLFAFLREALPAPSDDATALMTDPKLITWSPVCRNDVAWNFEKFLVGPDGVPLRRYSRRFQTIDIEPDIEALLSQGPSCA
Sequence of Cytochrome P450 2D6 (Homo sapiens) (P10635 whole entry, looked up): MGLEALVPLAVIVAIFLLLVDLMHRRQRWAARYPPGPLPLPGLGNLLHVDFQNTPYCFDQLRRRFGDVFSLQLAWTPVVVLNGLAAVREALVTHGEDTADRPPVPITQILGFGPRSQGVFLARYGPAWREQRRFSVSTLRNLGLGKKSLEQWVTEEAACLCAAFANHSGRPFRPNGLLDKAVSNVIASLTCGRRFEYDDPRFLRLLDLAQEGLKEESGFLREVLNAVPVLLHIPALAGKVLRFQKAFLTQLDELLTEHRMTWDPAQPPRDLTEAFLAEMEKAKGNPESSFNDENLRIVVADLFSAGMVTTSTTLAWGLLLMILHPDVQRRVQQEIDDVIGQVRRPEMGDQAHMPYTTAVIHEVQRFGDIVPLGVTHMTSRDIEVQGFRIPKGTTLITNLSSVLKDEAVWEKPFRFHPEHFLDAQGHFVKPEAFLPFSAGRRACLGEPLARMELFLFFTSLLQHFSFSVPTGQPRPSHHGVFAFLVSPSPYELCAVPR

In the case of `C=C1[C@H](CO)[C@@H](O)C[C@@H]1n1cnc2c(=O)[nH]c(N)nc21`, the result in test [1], in test [3], in test [4], in test [5] and in test [6] was inactive. In test [2], the Potency result was “inactive”.
On to `Cc1ncc(C[n+]2csc(CCO)c2C)c(N)n1`, for which the compound was classed as inactive in test [7], in [8], in [9], in test [11], in test [12] and in [13]. Also, the result in [15] was inactive. The Potency result in test [10] and in test [2] was “inactive” in each case. In test [14], the max response is -0.256%.
On to `CC(=O)N=c1sc(S(N)(=O)=O)nn1C`, for which the call in [1] was inactive. Moreover, the Potency entry in test [10] and in test [2] was “inactive” in each case.
As to `CCCC(CCC)C(=O)OC1C[C@H]2CC[C@@H](C1)[N+]2(C)C` (stereo partly drawn), the call in test [1] was inactive. The Potency entry in [10] and in test [2] was “inactive” in each case.
Take `CC(C)[C@@H](C)/C=C/[C@@H](C)[C@H]1CC[C@H]2/C(=C/C=C3\C[C@@H](O)CC[C@@H]3C)CCC[C@]12C`: the Potency result in test [10] was “inactive”.
Turning to `FC(F)OC(Cl)C(F)(F)F` (stereo not drawn), the Potency entry in test [10] and in [2] was “inactive” in each case.
In the case of `CSc1nc2cc(Oc3cccc(Cl)c3Cl)c(Cl)cc2[nH]1`, the Potency result in [10] was “inactive”.
`COC(=O)c1ccccc1O`: the Potency entry in test [10] and in [2] was “inactive” throughout.
`CC(C)(O/N=C(\C(=O)N[C@@H]1C(=O)N2C(C(=O)[O-])=C(C[n+]3ccccc3)CS[C@H]12)c1csc(N)n1)C(=O)O`: the Potency in test [10] was 7.85 µM (active).
Consider `OCCCNc1ccccc1`, for which the Potency entry in [10] and in test [2] was “inactive” throughout.
In the case of `CCOC(=O)[C@H](CS)NCCN[C@@H](CS)C(=O)OCC`, in test [10], the Potency is 22.7 µM (active).
For `NC(=O)[C@H]1O[C@@H](O)[C@H](O)[C@@H](O)[C@@H]1O`, the Potency entry in test [10] and in test [2] was “inactive” throughout.
With `O=C(O)c1cc(N=Nc2ccc(O)c(C(=O)O)c2)ccc1O`, the Potency entry in test [10] was “inactive”.
`C[C@@H]1O[C@@H]1P(=O)(O)O`: the Potency in [10] was 11.1 µM (active).
Consider `CCCC1C(=O)N2C(N(C)C)=Nc3ccc(C)cc3N2C1=O` (stereo not drawn), for which the Potency result in test [10] was “inactive”.
With `CCC(O)c1ccccc1` (stereo not drawn), the Potency entry in test [10] and in test [2] was “inactive” in each case.
Turning to `c1ccc2ccccc2c1`, the Potency result in test [10] and in [2] was “inactive” throughout.
`CO/N=C(\C(=O)N[C@@H]1C(=O)N2C(C(=O)O)=C(CSc3nnnn3C)CS[C@H]12)c1csc(N)n1`: in test [10], the Potency was 11.4 µM (active).
Regarding `CC(C)(C)CC(C)(C)c1cc(Cc2cc(C(C)(C)CC(C)(C)C)cc(-n3nc4ccccc4n3)c2O)c(O)c(-n2nc3ccccc3n2)c1`, the activity, negative = inhibition in test [10] is -7.19% [at 4.49 µM].
Consider `CC(O)[C@H]1CC[C@H]2[C@@H]3CC[C@@H]4C[C@@H](O)CC[C@]4(C)[C@H]3CC[C@]12C` (stereo partly drawn), for which the Potency result in [10] and in [2] was “inactive” in each case.
Turning to `CN1C(=O)C[C@@H](C(=O)N[C@@H](Cc2cnc[nH]2)C(=O)N2CCC[C@H]2C(N)=O)NC1=O`, the Potency result in [10] and in test [2] was “inactive” in each case.
With `CC1=C(/C=C/C(C)=C/C=C/C(C)=C/C=C/C=C(C)/C=C/C=C(C)/C=C/C2=C(C)C[C@@H](O)CC2(C)C)C(C)(C)C[C@H](O)C1`, the Potency entry in test [10] and in test [2] was “inactive” each time.
Regarding `O=C(OCc1ccccc1)c1ccc(O)cc1`, the Potency entry in test [10] and in test [2] was “inactive” throughout.
Consider `O=[N+]([O-])O[C@@H]1CO[C@H]2[C@@H]1OC[C@@H]2O`, for which the Potency result in test [10] and in [2] was “inactive” each time.
As for `C=CCOc1ccc(CC(=O)O)cc1Cl`, the Potency entry in test [10] and in test [2] was “inactive” throughout.
For `CS(=O)(=O)OCC(O)C(O)COS(C)(=O)=O` (stereo not drawn), the Potency entry in [10] and in [2] was “inactive” in each case.
For the compound `CCCCCCCCCCCCCCCC(=O)OC[C@@H](O)[C@H]1OC[C@H](O)[C@H]1O`, the Potency entry in test [10] and in test [2] was “inactive” throughout.
Consider `Cc1cc(O)c2c(c1)O[C@@]1(C)CC[C@H]3C(C)(C)CCCC34CO[C@@H]2[C@H]41` (stereo partly drawn), for which, in test [10], the Potency entry is “inactive”.
Take `Cc1cc(=O)c(C(=O)N[C@@H](C(=O)N[C@@H]2C(=O)N3C(C(=O)O)=C(CSc4nnnn4C)CS[C@H]23)c2ccc(O)cc2)c[nH]1`: the Potency in [10] is 12.8 µM (active).
Still for that read-out and setting: the value for `CN(C)C=Nc1c(I)cc(I)c(CCC(=O)O)c1I` was “inactive”; that for `Nc1nc(/C(=C/CC(=O)O)C(=O)N[C@@H]2C(=O)N3C(C(=O)O)=CCS[C@H]23)cs1` was 9.04 µM (active).
